Results filed as inconclusive are left out. Calls of active or inactive are those of the source. Calls come from the whole dose curve; as a rule, active = well fitted curve in the direction sought with a large enough effect; inconclusive = small, poorly fitted or top-dose-only effect, or another doubt; inactive = no such curve, though single readings can be large; an effect the other way counts as inactive or inconclusive.
Each compound was assayed against Rap guanine nucleotide exchange factor 4 (Homo sapiens) (UniProt Q8WZA2) (assay: Confirmatory qHTS for agonist of cAMP-regulated guanine nucleotide exchange factor 4 (EPAC2) (AID 1645884;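 note: nucleotide exchange releases bodipy-GDP from Rap1 and this lowers its fluorescence; nearly all actives have a fitted effect of over 65% in size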)). Conditions: EPAC2 GEF activity, Rap1B-BODIPY-GDP fluorescence; series mostly up to 154 µM; activation: at the top concentration.
% is set by controls: 0 for no effect and ±100 for the full control effect.

Chain of Rap guanine nucleotide exchange factor 4 (Homo sapiens) (Q8WZA2 whole entry, looked up): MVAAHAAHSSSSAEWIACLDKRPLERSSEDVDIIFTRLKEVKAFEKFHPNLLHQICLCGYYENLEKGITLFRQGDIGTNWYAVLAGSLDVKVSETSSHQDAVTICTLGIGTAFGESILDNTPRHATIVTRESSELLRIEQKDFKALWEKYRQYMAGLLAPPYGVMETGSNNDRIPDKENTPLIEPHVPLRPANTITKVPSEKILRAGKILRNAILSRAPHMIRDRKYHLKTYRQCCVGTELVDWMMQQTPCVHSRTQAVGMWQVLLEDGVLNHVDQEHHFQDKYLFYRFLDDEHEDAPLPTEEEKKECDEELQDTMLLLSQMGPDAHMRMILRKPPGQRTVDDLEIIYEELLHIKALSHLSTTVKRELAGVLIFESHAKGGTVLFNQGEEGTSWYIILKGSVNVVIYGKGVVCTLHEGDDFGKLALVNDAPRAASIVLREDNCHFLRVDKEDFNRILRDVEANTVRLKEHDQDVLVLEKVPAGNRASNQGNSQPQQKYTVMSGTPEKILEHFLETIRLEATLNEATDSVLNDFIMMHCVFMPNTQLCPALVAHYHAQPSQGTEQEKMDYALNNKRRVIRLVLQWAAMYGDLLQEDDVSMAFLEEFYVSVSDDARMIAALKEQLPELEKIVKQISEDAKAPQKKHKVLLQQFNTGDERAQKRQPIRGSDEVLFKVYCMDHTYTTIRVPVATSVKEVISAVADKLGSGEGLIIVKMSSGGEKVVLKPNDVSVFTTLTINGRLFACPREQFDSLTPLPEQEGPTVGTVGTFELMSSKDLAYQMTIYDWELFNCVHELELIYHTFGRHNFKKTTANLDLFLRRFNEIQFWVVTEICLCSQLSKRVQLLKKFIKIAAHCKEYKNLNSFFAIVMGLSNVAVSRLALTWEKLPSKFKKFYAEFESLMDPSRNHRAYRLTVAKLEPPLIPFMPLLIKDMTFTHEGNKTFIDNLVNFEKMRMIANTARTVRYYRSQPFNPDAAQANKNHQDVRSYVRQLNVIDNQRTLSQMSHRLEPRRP

activation, inactive:
CC(C)(C)Cc1c(-c2ccccc2)nc2ccc(Cl)cn12 9.48% [at 17.1 µM, percent relative to cAMP agonist control]
O=C(NCc1ccccc1)C(c1ccccc1)n1c(=O)c(-c2ccco2)nc2ccccc21 (stereo not given) 3.56% [at 17.1 µM, percent relative to cAMP agonist control]
CCN=C1S/C(=C\c2ccc(-c3cccc(C(=O)O)c3)o2)C(=O)N1CC -19.9%
O=C(/C=C/c1ccc(-c2ccccc2[N+](=O)[O-])o1)c1ccco1 7.95% [at 17.1 µM, percent relative to cAMP agonist control]
CCOc1ccc(S(=O)(=O)Nc2ccc(F)cc2)c(C)c1C 0.885%
O=C(CN1C(=O)/C(=C2/SC(=S)N(CCS(=O)(=O)O)C2=O)c2ccccc21)Nc1cccc(C(F)(F)F)c1 2.25% [at 17.1 µM, percent relative to cAMP agonist control]
O=C(OCC1OC(n2ncc(=O)[nH]c2=O)C(OC(=O)c2ccccc2)C1OC(=O)c1ccccc1)c1ccccc1 (stereo not given) 0.888% [at 17.1 µM, percent relative to cAMP agonist control]
O=C(Nc1cccc(NC(=O)c2cccs2)c1)c1ccc(Br)o1 12.4%
COc1ccc(CC(=O)NCc2ccc3c(c2)CCN3C(=O)c2ccc(Cl)cc2)cc1OC -26.1% [at 83.8 µM, percent relative to cAMP agonist control]
CN(C)S(=O)(=O)c1cccc(COC(=O)Cc2c(F)cccc2Cl)c1 18.7%
Cc1cccc(NC(=O)CN2C(=O)S/C(=C\c3cccn3-c3cccc(C(=O)O)c3)C2=O)c1 -2.02%
Cc1ccc(C(C)C)c(OCC(=O)NCC2(N3CCOCC3)CCCCC2)c1 -15.2% [at 83.8 µM, percent relative to cAMP agonist control]
Cc1cccc(Nc2nnc(-c3ccc(N4CCOCC4)c([N+](=O)[O-])c3)c3ccccc23)c1 6.39%
CN(c1ccccc1)c1ccc(/C=C(/CCC(=O)O)c2nc3ccccc3s2)cc1[N+](=O)[O-] -28.8%
COc1ccc(OC)c(-n2c(SC)nnc2-c2c[nH]c3ccccc23)c1 0.557%

What follows are compounds tested against Rap guanine nucleotide exchange factor 4 (Homo sapiens) (UniProt Q8WZA2) (assay: Confirmatory qHTS for antagonist of cAMP-regulated guanine nucleotide exchange factor 4 (EPAC2) (AID 1645885; note: nearly all actives have a fitted effect of over 25% in size)). Conditions: EPAC2 Rap1B-BODIPY-GDP exchange fluorescence, biochemical; series mostly up to 12.7 µM; activity change, negative = inhibition: at the top concentration.

Activity change, negative = inhibition, inactive:
COc1cc(C2CC(=O)Oc3cc(C)c(Br)c(C)c32)cc(OC)c1OC (stereo not given) -40.1%
O=C(NCCc1ccccc1)c1ccc(Cn2c(SCc3cccc(F)c3)nc3cccnc32)cc1 -21.7%
COC(=O)c1ccc2c(=O)n(CCCCCC(=O)N3CCN(c4cc(C)ccc4C)CC3)c(=O)[nH]c2c1 1.96%
O=C(CSc1ccc(-c2ccco2)nn1)c1cccc([N+](=O)[O-])c1 -2.5% [at 114 µM]
O=C(NNC(=O)c1ccccc1F)c1cccc(-n2cccc2)c1 87.3% [at 114 µM]
CC(C)(C)NC(=O)COC(=O)c1c2c(nc3ccccc13)CCC2 -3.13%
COc1ccc2oc(=O)c(-c3nnc(NCc4ccco4)s3)cc2c1 -5.81%
COC(=O)C1(C)CC1(c1ccccc1)c1ccccc1 (stereo not given) -8.45%
c1cc(-c2cc3nc(NC4CCCCC4)ccn3n2)ccc1OCCN1CCOCC1 -15.6% [at 114 µM]
CCc1ccc2occ(CC(=O)Nc3ccc(C)c(C)c3)c2c1 -19.4%
O=C(/C=C/c1ccco1)Nc1cccc2cccnc12 -15.8%
COc1cc(S(=O)(=O)NC2CCCCC2C)ccc1Cl (stereo not given) -99.8% [at 114 µM]
O=C(O)c1ccc(N2C(=O)CC(SC(=NCc3ccc4c(c3)OCO4)Nc3ccc(F)cc3)C2=O)cc1 (stereo not given) 44.2%
CC1=NN(c2ccc(C)c(C)c2)C(=O)C1C(c1cccc(O)c1)C1C(=O)N(c2ccc(C)c(C)c2)N=C1C (stereo not given) 0.159%
NC(=O)[C@H]1CC2(CC(c3cccc(NC(=O)[C@H]4CCC(=O)N4)c3)=NO2)CN1C(=O)c1ccccc1 (stereo not given in full) 8.58% [at 114 µM]
Cn1c(=O)c(C(=O)NNC(=O)c2ccccc2Br)c(O)c2ccccc21 -2.95%
O=c1c2ccccc2nc(N/N=C/c2c(O)ccc3ccccc23)n1O 39.8% [at 114 µM]
CCCC1=C(C(=O)OCC)C(c2ccco2)C(C#N)=C(N)O1 (stereo not given) -19.8%
O=C(N/N=C/c1ccc(Sc2ccccn2)o1)c1cc2ccccc2cc1O 71.1% [at 114 µM]
CC(C)(C)Cc1c(-c2ccccc2)nc2ccc(Cl)cn12 -17.2%
O=C(NCc1ccccc1)C(c1ccccc1)n1c(=O)c(-c2ccco2)nc2ccccc21 (stereo not given) 2.72%
CCN=C1S/C(=C\c2ccc(-c3cccc(C(=O)O)c3)o2)C(=O)N1CC 75.3% [at 114 µM]
O=C(/C=C/c1ccc(-c2ccccc2[N+](=O)[O-])o1)c1ccco1 3.06%
CCOc1ccc(S(=O)(=O)Nc2ccc(F)cc2)c(C)c1C 50.3% [at 114 µM]
O=C(CN1C(=O)/C(=C2/SC(=S)N(CCS(=O)(=O)O)C2=O)c2ccccc21)Nc1cccc(C(F)(F)F)c1 -8.41%
O=C(OCC1OC(n2ncc(=O)[nH]c2=O)C(OC(=O)c2ccccc2)C1OC(=O)c1ccccc1)c1ccccc1 (stereo not given) -20.7%
O=C(Nc1cccc(NC(=O)c2cccs2)c1)c1ccc(Br)o1 -21.1% [at 114 µM]
COc1ccc(CC(=O)NCc2ccc3c(c2)CCN3C(=O)c2ccc(Cl)cc2)cc1OC 1.54%
CN(C)S(=O)(=O)c1cccc(COC(=O)Cc2c(F)cccc2Cl)c1 -15.4% [at 114 µM]
Cc1ccc(C(C)C)c(OCC(=O)NCC2(N3CCOCC3)CCCCC2)c1 1.9%
Cc1cccc(Nc2nnc(-c3ccc(N4CCOCC4)c([N+](=O)[O-])c3)c3ccccc23)c1 -4.04% [at 114 µM]
CN(c1ccccc1)c1ccc(/C=C(/CCC(=O)O)c2nc3ccccc3s2)cc1[N+](=O)[O-] 138% [at 114 µM]
COc1ccc(OC)c(-n2c(SC)nnc2-c2c[nH]c3ccccc23)c1 -20.9% [at 114 µM]

outcome, inactive:
Nc1ccccc1C(=O)NNc1c2ccccc2nc2ccccc12
O=C1CS(=O)(=O)N(Cc2cccc(F)c2)c2ccc(Br)cc21
O=C1C=C(NS(=O)(=O)c2ccccc2)C(=O)c2ccccc21
O=C(COc1ccccc1-c1ccccc1)NCc1ccco1 inactive [at 12.7 µM]
O=C(Nc1cc(Cl)cc(Cl)c1)c1ccc(F)c(S(=O)(=O)NC2CCCC2)c1 inactive [at 12.7 µM]
NC(=O)c1c(NC(=O)CSc2nnc(-c3ccco3)n2N)sc2c1CCCC2
Cc1cccc(NC(=O)CN2C(=O)S/C(=C\c3cccn3-c3cccc(C(=O)O)c3)C2=O)c1

Source: PubChem BioAssay (NCATS)
